In the library only some 9.5% were active in any assay of this set; here they are far more common.
SARS PLpro yeast: blocks SARS-CoV papain-like protease in a yeast assay; S. cerevisiae expressing SARS-CoV PLpro, growth rescue; Potency, µM (highest dose often 32.9 µM), for the others: at the top dose activity, positive = growth rescue, hits mostly activators; actives 0.19% (n = 330,000); further: 0% is about no effect; nearly all actives have a fitted effect of over 55% in size
Pf growth 48h: inhibits P. falciparum growth in the first generation, 48 h; actives 5.9% (n = 310,000); P. falciparum luciferase growth in erythrocytes, 48 h; Potency, µM (titrated, usually from 28.7 µM), inactives show top-dose activity change, negative = inhibition, usual class: inhibitors; AID 504832; active means well fitted inhibition curve with a large enough effect; inconclusive means small, poorly fitted or top-dose-only effect, or another doubt; inactive means no such curve, though single readings can be large or run the other way; further: on the % scale 0 is the no-effect control and ±100 the full control effect
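Here the parasites carry a stable luciferase gene and grow inside erythrocytes in Albumax-based RPMI medium with compound for one erythrocytic cycle. Activity is scored as loss of luminescent signal.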
Pf growth 96h: P. falciparum growth inhibition at 96 hour, primary screen for plastid delayed-death inhibitors | actives 6.9% (n = 320,000) | P. falciparum luciferase reporter growth, 96 h | AID 504834 | Potency, µM (series often up to 28.7 µM), for inactives: at the top dose activity change, negative = inhibition, most hits filed as inhibitors; active means well fitted inhibition curve with a large enough effect; inconclusive means small, poorly fitted or top-dose-only effect, or another doubt; inactive means no such curve, though single readings can be large or run the other way; further: on the % scale 0 is the no-effect control and ±100 the full control effect
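Cell-based qHTS: luciferase-tagged P. falciparum in erythrocytes (2% hematocrit, 0.05% parasitemia final) incubated with compounds for 96 hours, 37 C, 5% CO2; luciferase detection reagent then added and luminescence measured.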
NS1 function inh: blocks influenza NS1 protein function; Potency, µM (highest dose often 46.1 µM), inactives show at the top dose activity, positive = more growth; actives 0.4% (n = 270,000); AID 2326; further: actives are rising curves; nearly all actives have a fitted effect of over 50% in size
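Recovery from NS1-induced slow growth read by OD600 in budding yeast switched to galactose assay medium (pH 6.0, -URA) at 1:100 dilution. Compound 23 nl per well; the matching strain lacking NS1 serves as control.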
RE007 growth inh: less growth of the S. pombe RE007 Vpr strain; S. pombe RE007 Vpr strain, BacTiter-Glo ATP luminescence, 24 h; Potency, µM (top dose mostly 92.2 µM), for inactives: at the top dose activity change, negative = less growth, hits mostly inhibitors; actives 0.21% (n = 360,000); AID 651644; active means well fitted falling curve with a large enough effect; inconclusive means small, poorly fitted or top-dose-only effect; inactive means no such curve, though single readings can be large or run the other way; further: on the % scale 0 is the no-effect control and ±100 the full control effect; nearly all actives have a fitted effect of over 50% in size
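Fission yeast strain RE007, carrying one chromosomally integrated HIV-1 vpr copy, was seeded at OD 0.01 in PMG+AL medium with 23 nL pinned compound. After 24 h at 30 °C and 99% humidity, viability was read by BacTiter-Glo luminescence.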
* hit, by the source's call; [ ] = remark or other dose. Unless noted, the call rests on the fitted dose curve. Potency means the concentration at half of the fitted maximal effect.

Screening O=C(Nc1ccc(S(=O)(=O)N2CCCC2)cc1)C1CCN(S(=O)(=O)c2ccc(F)cc2)CC1 returned SARS PLpro yeast -1.0%, Pf growth 48h 13.1µM*, Pf growth 96h inconclusive and RE007 growth inh 19.3%.
Screening CCc1cc(=O)oc2cc3occ(-c4ccc(OC)c(F)c4)c3cc12 returned SARS PLpro yeast -3.8%, Pf growth 48h inconclusive, Pf growth 96h -81.9%, NS1 function inh -2.6% and RE007 growth inh -12.8%.
CCOC(=O)c1sc(NC(=O)CN2C(=O)NC3(CC(C)CC(C)(C)C3)C2=O)cc1C (stereo unspecified) was read as SARS PLpro yeast -0.1%, Pf growth 48h 2.62µM*, Pf growth 96h 3.7µM* and RE007 growth inh -3.9%.
Screening Cc1ccc(-c2nc3[nH]c(=O)cc(NC(=O)C(C)C)n3n2)cc1 returned SARS PLpro yeast 0.6%, Pf growth 48h 0.294µM*, Pf growth 96h 0.0828µM*, NS1 function inh -1.8% and RE007 growth inh -3.1%.
`COc1ccc(CNC(=O)c2cccc(N(C)C)c2)cc1` gave SARS PLpro yeast -10.0%, Pf growth 48h 17.5%, Pf growth 96h 1.85µM*, NS1 function inh -1.2% and RE007 growth inh inconclusive.
`Cc1cc(S(=O)(=O)NCc2ccccc2)ccc1OCC(=O)NCc1ccncc1` gave SARS PLpro yeast -0.7%, Pf growth 48h inconclusive, Pf growth 96h inconclusive, NS1 function inh 2.0% and RE007 growth inh 0.1%.
For CN[C@H]1C[C@H]2c3[nH]c4ccc(-c5cccc(C)c5)cc4c3CCN2C[C@H]1[C@H](C)O the results were RE007 growth inh 18.5%.
`COc1cc2c3c(c1)C1(C(=O)N3C(C)(C)C=C2C)C(C#N)=C(N)Oc2cc(O)ccc21` (stereo unspecified) gave Pf growth 48h inconclusive, NS1 function inh -15.3% and RE007 growth inh 11.1%.
Screening O=C(COc1ccccc1F)N1CCN(S(=O)(=O)/C=C/c2ccccc2)CC1 returned SARS PLpro yeast 8.7%, Pf growth 48h -14.5%, Pf growth 96h -29.7%, NS1 function inh -4.3% and RE007 growth inh 5.6%.
COCCn1c(-c2ccccc2)csc1=Nc1cccnc1 was read as SARS PLpro yeast -9.2%, Pf growth 48h inconclusive, Pf growth 96h inconclusive and RE007 growth inh 6.6%.
Screening COc1ccc([N+](=O)[O-])cc1NC1CCCCC1 returned SARS PLpro yeast -25.4%, Pf growth 48h inconclusive, Pf growth 96h 93.4%, NS1 function inh -24.9% and RE007 growth inh inconclusive.
For CN1CCN(S(=O)(=O)c2ccc(NC(=S)NC(=O)c3ccc(Cl)cc3)cc2)CC1 the results were SARS PLpro yeast -19.8%, Pf growth 48h 4.65µM*, Pf growth 96h 2.33µM*, NS1 function inh 10.6% and RE007 growth inh 8.4%.
Fc1cc(F)c(NC(=S)N2CCOCC2)c(F)c1 was read as SARS PLpro yeast -0.6%, Pf growth 48h 16.6%, Pf growth 96h 21.0%, NS1 function inh 1.6% and RE007 growth inh -1.4%.
Screening CC(Sc1nc(N)cc(N)n1)C(=O)Nc1ccc(N2CCOCC2)cc1 (stereo unspecified) returned SARS PLpro yeast -6.7%, Pf growth 48h 1.1%, Pf growth 96h 10.0% and RE007 growth inh -7.2%.
Screening CCN(CC)CCCN(Cc1cc2cc3c(cc2[nH]c1=O)OCCO3)C(=O)Nc1ccccc1 returned SARS PLpro yeast -9.5%, Pf growth 48h 10.4µM*, NS1 function inh -3.3% and RE007 growth inh -2.9%.
For Cc1cc(NC(=O)CCN2CCCCC2)ccc1Br the results were SARS PLpro yeast -9.5%, Pf growth 48h 10.0%, Pf growth 96h 2.62µM*, NS1 function inh -4.5% and RE007 growth inh -13.6%.
Screening Cc1ccc(-n2cc(CN3CCC(O)(c4ccccn4)CC3)c(-c3ccc(F)cc3)n2)cc1 returned SARS PLpro yeast -1.4%, Pf growth 48h 4.65µM*, Pf growth 96h 2.33µM*, NS1 function inh 8.0% and RE007 growth inh -5.0%.
CCCC(C)c1oc(=O)cc(O)c1C (stereo unspecified) was read as SARS PLpro yeast -12.7% and RE007 growth inh 7.0%.
Screening CC(C)CNC(=O)c1ccccc1NC(=O)c1ccc(CSc2ccccc2)cc1 returned SARS PLpro yeast -34.7%, Pf growth 48h 13.1µM*, Pf growth 96h 10.4µM*, NS1 function inh -4.7% and RE007 growth inh 5.3%.
CC(C)N1CCCC(C)(C(=O)Nc2nccc3ccccc23)C1 (stereo unspecified) was read as RE007 growth inh -3.2%[18.4 µM].
For O=C(NCC(c1ccco1)N1CCCC1)c1ccc(Cl)c(S(=O)(=O)N2CCc3ccccc32)c1 (stereo unspecified) the results were SARS PLpro yeast 9.2%, Pf growth 48h 5.86µM*, Pf growth 96h inconclusive and RE007 growth inh 20.4%.
For COc1ccccc1NC(=O)C(=O)N/N=C/c1ccc([N+](=O)[O-])s1 the results were SARS PLpro yeast -2.4%, Pf growth 48h 2.62µM*, Pf growth 96h 1.65µM*, NS1 function inh -8.7% and RE007 growth inh -0.6%.
Cc1ccc2[nH]c3c(c2c1)CN(C(=O)CN1CCCc2ccccc21)CC3 was read as SARS PLpro yeast 1.2%, Pf growth 48h 4.15µM*, Pf growth 96h 4.65µM*, NS1 function inh 2.9% and RE007 growth inh -2.6%.
Screening CC(C)N1CCC(C)(C(=O)Nc2ccc(-n3cccc3)cc2)C1 (stereo unspecified) returned RE007 growth inh 12.9%.
For COc1ccc(NS(=O)(=O)c2cccc(C(=O)NCC(c3ccc(OC)cc3)N3CCCCC3)c2)cc1 (stereo unspecified) the results were RE007 growth inh -10.2%.
COC(=O)[C@@H]1Cc2c([nH]c3ccccc23)C(C)(C)N1C(=O)CCl was read as SARS PLpro yeast -1.5%, Pf growth 48h 11.7µM*, Pf growth 96h inconclusive, NS1 function inh 1.4% and RE007 growth inh -9.8%.
Screening CCCn1c2c(c(=N)c3c1CCC3)CCC2 returned SARS PLpro yeast -1.4%, Pf growth 48h 0.37µM*, Pf growth 96h inconclusive, NS1 function inh -1.0% and RE007 growth inh -15.4%.
`CN(C(=O)CSc1nc(O)cc(=O)n1C1CCCC1)c1ccccc1` gave SARS PLpro yeast 1.1%, Pf growth 48h inconclusive, Pf growth 96h 1.65µM*, NS1 function inh inconclusive and RE007 growth inh -7.1%.
`CCOC(=O)CSc1nnc(Cc2ccccc2)n1Cc1ccco1` gave SARS PLpro yeast -2.0%, Pf growth 48h -6.3%, Pf growth 96h inconclusive, NS1 function inh -71.3% and RE007 growth inh 1.3%.
For CCC(C)c1ccc(NC(=S)N2CCN(C(=O)C3CCCO3)CC2)cc1 (stereo unspecified) the results were SARS PLpro yeast -3.5%, Pf growth 48h -1.5%, Pf growth 96h 6.8%, NS1 function inh 9.1% and RE007 growth inh 36.8%.
